SMILES strings stand for the structures.

This passage reports residual activity results from ChEMBL document CHEMBL2218924, “A broad activity screen in support of a chemogenomic map for kinase signalling research and drug discovery” (Biochem J, 2013).

In test [1] the target is T1, Ephrin type-B receptor 1 (Homo sapiens) (UniProt P54762).
T1 sequence (whole entry): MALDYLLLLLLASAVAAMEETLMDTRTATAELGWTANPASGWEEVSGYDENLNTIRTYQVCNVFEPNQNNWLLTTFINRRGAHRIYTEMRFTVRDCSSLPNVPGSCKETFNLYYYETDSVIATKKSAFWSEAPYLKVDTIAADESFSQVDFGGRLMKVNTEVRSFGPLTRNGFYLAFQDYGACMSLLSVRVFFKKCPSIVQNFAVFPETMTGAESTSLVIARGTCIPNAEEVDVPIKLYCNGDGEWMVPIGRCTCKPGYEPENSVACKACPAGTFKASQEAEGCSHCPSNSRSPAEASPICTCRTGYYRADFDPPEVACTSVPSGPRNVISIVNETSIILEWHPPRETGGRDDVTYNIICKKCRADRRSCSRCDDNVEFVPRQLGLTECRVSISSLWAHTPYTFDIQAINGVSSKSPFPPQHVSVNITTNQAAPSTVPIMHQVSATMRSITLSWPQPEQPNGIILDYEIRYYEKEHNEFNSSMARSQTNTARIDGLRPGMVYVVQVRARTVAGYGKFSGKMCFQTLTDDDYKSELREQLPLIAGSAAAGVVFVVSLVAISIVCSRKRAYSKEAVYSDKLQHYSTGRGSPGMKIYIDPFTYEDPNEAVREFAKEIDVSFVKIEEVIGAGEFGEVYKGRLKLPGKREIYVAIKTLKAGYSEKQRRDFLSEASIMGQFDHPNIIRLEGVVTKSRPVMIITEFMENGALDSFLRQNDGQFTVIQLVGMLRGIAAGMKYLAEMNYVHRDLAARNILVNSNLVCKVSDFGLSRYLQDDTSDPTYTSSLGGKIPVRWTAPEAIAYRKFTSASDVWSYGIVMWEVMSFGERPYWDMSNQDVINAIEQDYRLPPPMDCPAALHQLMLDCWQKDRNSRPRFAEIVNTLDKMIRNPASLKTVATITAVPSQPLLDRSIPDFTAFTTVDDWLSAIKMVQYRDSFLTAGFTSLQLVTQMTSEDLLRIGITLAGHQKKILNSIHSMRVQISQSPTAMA
The following applies: at 10 µM.

The target of test [2] is T2, Ephrin type-B receptor 2 (Homo sapiens) (UniProt P29323).
T2 sequence (whole entry): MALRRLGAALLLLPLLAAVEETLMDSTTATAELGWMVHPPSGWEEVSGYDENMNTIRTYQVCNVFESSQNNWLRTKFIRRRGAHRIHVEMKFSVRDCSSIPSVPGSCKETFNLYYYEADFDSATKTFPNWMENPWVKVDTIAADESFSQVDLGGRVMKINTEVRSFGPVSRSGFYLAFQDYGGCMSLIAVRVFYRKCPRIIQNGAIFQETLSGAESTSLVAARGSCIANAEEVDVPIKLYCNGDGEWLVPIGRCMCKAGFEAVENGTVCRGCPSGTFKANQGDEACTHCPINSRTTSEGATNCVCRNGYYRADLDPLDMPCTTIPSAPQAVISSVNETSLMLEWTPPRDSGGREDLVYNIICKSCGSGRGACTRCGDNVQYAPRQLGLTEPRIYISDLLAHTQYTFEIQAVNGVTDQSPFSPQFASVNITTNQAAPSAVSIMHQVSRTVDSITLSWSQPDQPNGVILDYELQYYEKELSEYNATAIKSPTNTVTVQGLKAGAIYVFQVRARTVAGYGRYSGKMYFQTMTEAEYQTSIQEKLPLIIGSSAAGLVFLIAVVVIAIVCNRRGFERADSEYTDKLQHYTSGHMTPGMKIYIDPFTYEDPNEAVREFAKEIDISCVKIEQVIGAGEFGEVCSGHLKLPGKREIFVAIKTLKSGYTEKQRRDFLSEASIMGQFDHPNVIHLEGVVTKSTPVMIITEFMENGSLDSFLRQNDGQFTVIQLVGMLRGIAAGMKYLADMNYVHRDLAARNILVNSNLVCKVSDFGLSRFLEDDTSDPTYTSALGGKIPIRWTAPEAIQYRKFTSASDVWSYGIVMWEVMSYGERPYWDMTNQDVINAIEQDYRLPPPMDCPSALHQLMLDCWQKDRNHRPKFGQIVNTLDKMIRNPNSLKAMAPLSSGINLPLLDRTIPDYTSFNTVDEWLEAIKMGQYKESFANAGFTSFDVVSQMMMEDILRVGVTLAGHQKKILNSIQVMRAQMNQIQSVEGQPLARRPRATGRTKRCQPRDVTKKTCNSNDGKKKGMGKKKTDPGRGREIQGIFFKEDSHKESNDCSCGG
The following applies: at 1 µM.

The target of test [3] is T2, Ephrin type-B receptor 2 (Homo sapiens). The following applies: at 10 µM.
Test [4] has as its target T3, Ephrin type-B receptor 3 (Homo sapiens) (UniProt P54753).
T3 sequence (whole entry): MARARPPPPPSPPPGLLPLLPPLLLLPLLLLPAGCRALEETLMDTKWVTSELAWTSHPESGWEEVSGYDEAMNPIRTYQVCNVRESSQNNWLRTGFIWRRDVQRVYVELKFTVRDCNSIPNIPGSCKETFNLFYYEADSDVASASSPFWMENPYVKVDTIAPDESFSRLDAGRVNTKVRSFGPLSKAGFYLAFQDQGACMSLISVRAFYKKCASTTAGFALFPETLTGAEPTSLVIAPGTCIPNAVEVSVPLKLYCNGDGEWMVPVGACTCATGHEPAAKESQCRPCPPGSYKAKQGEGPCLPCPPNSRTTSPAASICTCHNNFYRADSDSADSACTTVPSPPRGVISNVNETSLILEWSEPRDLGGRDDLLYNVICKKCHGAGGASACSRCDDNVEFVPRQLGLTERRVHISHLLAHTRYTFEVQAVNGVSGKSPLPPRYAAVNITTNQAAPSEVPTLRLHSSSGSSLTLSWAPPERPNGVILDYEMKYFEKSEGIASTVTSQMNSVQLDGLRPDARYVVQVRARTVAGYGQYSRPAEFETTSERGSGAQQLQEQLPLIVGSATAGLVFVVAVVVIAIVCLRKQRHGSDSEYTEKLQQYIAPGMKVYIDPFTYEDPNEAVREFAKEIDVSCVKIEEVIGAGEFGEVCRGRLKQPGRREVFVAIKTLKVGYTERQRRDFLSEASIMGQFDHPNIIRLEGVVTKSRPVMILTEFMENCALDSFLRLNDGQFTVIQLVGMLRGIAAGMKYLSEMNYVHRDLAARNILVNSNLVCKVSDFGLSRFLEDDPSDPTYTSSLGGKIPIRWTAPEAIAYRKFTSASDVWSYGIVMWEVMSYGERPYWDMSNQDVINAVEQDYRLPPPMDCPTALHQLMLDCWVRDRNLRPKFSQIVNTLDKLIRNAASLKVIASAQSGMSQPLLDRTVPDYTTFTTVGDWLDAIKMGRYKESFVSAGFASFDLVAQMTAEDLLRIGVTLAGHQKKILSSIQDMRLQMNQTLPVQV
The settings on record: at 1 µM.

Test [5] has as its target T3, Ephrin type-B receptor 3 (Homo sapiens). The settings on record: at 10 µM.
Test [6] concerns the target T4, Ephrin type-B receptor 4 (Homo sapiens) (UniProt P54760).
T4 sequence (whole entry): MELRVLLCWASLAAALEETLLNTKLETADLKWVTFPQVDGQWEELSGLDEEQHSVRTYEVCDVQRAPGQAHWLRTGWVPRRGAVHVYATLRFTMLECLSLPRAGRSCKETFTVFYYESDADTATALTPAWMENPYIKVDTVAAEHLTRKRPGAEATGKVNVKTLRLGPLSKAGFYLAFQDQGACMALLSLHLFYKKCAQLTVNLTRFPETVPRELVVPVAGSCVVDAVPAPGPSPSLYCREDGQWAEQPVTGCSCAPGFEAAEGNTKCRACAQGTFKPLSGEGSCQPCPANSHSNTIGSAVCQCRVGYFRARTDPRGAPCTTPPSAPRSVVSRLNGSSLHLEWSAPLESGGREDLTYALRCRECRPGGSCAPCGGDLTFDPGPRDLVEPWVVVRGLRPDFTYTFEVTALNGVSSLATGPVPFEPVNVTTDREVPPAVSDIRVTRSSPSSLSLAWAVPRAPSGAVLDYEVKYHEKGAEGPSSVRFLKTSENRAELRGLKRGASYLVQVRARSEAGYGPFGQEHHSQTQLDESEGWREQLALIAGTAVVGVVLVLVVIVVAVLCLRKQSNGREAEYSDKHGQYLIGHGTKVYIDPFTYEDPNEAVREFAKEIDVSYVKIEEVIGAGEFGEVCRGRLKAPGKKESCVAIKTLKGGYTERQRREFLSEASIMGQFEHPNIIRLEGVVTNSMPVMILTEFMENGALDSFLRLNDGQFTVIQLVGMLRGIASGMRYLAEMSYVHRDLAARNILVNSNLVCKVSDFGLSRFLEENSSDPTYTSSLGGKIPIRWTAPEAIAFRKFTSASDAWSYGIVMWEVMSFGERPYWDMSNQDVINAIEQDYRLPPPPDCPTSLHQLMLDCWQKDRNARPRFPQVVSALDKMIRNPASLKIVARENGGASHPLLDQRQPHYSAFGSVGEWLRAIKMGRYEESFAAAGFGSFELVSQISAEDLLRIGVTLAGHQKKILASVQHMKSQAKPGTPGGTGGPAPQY
The following applies: at 1 µM.

The target of test [7] is T4, Ephrin type-B receptor 4 (Homo sapiens). The settings on record: at 10 µM.
Test [8] concerns the target Receptor tyrosine-protein kinase erbB-4 (Homo sapiens) (UniProt Q15303). The following applies: at 1 µM.
The target is the same in test [9]. The settings on record: at 10 µM.
Test [10] has as its target Focal adhesion kinase 1 (Homo sapiens) (UniProt Q05397). The following applies: at 1 µM.

Chain of Receptor tyrosine-protein kinase erbB-4 (Homo sapiens) (Q15303 whole entry): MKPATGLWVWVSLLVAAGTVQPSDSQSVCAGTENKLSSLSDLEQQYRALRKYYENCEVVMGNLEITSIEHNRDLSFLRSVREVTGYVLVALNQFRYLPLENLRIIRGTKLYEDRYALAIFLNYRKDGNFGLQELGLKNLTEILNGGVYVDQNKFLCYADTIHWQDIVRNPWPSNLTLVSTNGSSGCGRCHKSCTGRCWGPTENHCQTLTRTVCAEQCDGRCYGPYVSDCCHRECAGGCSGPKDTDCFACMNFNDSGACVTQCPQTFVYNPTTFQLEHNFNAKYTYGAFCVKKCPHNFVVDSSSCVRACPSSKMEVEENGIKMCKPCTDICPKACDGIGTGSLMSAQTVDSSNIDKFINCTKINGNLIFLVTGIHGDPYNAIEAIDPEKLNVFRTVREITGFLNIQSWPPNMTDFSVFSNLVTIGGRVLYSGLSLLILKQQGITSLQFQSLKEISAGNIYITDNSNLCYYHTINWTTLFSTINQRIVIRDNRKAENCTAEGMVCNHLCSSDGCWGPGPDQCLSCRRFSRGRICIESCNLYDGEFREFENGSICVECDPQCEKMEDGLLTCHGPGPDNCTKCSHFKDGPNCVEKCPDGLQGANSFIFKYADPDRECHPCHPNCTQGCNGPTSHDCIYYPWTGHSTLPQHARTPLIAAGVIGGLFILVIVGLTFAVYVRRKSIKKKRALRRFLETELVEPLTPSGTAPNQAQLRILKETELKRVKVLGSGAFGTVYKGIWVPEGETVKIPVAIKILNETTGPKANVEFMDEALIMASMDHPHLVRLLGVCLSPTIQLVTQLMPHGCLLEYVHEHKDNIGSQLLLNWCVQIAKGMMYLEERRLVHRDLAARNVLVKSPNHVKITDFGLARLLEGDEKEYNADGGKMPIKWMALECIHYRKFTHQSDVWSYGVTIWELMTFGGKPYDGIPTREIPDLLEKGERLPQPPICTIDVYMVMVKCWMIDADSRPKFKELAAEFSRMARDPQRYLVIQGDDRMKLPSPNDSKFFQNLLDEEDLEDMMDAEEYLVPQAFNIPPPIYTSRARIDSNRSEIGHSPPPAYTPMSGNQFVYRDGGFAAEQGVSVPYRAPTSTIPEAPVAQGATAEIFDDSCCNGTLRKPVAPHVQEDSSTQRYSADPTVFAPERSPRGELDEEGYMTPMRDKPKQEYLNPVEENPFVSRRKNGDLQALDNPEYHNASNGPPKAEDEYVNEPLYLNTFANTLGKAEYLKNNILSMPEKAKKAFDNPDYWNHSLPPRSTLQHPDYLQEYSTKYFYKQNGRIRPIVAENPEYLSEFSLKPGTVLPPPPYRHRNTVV
Chain of Focal adhesion kinase 1 (Homo sapiens) (Q05397 2-1052 limits assumed): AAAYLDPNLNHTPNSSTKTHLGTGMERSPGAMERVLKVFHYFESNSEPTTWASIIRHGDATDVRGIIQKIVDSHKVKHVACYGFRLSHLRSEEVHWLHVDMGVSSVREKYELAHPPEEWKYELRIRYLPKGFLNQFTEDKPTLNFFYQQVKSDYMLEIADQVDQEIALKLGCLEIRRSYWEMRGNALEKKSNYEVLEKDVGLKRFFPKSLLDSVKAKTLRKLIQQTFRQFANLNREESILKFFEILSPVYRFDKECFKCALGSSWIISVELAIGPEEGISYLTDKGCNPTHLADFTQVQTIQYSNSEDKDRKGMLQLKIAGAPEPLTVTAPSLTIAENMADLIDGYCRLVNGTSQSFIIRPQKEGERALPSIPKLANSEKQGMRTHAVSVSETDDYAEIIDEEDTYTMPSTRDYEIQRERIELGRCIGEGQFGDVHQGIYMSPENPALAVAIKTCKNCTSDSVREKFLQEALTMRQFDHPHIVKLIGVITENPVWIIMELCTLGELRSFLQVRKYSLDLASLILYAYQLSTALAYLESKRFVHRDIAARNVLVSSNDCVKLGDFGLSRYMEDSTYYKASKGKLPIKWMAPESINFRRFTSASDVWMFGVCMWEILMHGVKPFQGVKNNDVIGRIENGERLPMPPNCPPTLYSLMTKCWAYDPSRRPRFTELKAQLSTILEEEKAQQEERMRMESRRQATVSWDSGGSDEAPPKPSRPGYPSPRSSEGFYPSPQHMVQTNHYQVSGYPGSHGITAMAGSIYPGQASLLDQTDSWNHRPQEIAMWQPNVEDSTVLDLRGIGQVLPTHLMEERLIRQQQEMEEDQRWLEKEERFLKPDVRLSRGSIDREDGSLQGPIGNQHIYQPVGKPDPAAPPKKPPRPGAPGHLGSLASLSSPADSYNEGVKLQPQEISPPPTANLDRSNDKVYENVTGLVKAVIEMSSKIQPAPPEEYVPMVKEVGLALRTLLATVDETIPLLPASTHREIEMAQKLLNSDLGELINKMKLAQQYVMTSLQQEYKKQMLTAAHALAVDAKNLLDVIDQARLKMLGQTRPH

Broadly, the residual activity is the signal under treatment as a percentage of the control signal. With `NC(=O)c1ccc2[nH]c(-c3ccc(Oc4ccc(Cl)cc4)cc3)nc2c1`, the residual activity in test [1] was 94%; in [2], 110%; in test [3] it was 128%; in [4], 102% (inactive); in test [5], 94%; in test [6], 89%. Also, the residual activity in [7] amounted to 93%; in test [8] it was 106%; in [9], 126%; in test [10], 91%.
